# Reference: PubChem BioAssay (NCI)
# “And” between values parts separate entries of the source, which are not always exact repeats. Identical values can stand only once. About 83,000 compounds went through this panel and 20% of them were active in at least one assay; those are over-represented in the sample as a whole.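 48-hour exposure, single concentration, 96-well plates; percent growth endpoint where 0 means no net growth. Active: below 10.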 Unmarked numbers belong to inactive results. The source made the active and inactive calls.
# System: HL-60(TB) leukemia
# Assay: NCI-60 one-dose screen, 48 h (100 = growth as untreated, 0 = no growth, -100 = all killed)
# Conditions: 10 µM unless noted
row,Compound,growth
1,CCCCOc1nc2ccccc2cc1/C=C/c1cc(/C=C/c2cc3ccccc3nc2OCCCC)n(-c2ccccc2)n1,97.5%
2,C[C@@H](O)[C@H]1C(=O)N2C(C(=O)O)=C(SCCN=CN)C[C@H]12,19.1%
3,COc1cccc(OC(=O)c2ccccc2)c1OC(=O)c1ccccc1,69.6%
4,CCN(CC)c1ccc2[nH]c3c(C(N)=O)cc(=O)c(=O)c=3oc2c1,-25.1% (active)
5,COc1ccc(OC)c(NC(=O)c2cc(S(=O)(=O)N3CCc4ccccc43)ccc2OC)c1,107%
6,Cc1ccc(/C=C/C(=O)c2ccc(N)cc2)c(C)c1,60.3%
7,COc1cnc2c(c1)C(=O)c1c-2n(CCCN2CCCC2)c(=O)c2cc([N+](=O)[O-])ccc12,-24.9% (active)
8,CN(CCC(=O)/C(=C\c1ccccc1)c1ccc(Cl)cc1)Cc1ccccc1,41%
9,O=C(CN1C(=O)CCC1=O)Nc1ncc(Cc2ccc(F)cc2)s1,98.2%
10,O=C(CCCCCCSc1nc(-c2ccc(Cl)cc2)cc(-c2ccc(Cl)cc2)n1)NO,9.99% (active)
11,CC(=O)n1nc(C(=O)OC(C)C)c2cc(C)c(C)cc21,83.7%
12,S=C(S)N1CCCC1,114% and 110%
13,O=c1oc2cc(OS(=O)(=O)c3ccccc3)c(Cl)cc2c2c1CCCCCC2,87.6%
14,CCN(C(=O)N1CCN(c2cc3c(cc2F)c(=O)c(C(=O)O)cn3C2CC2)CC1)c1nc(-c2ccc(Cl)cc2)cs1,-27.1% (active)
15,COc1ccc(N2CCC(=O)NC2=S)cc1,101%
16,COc1ccc(C2=CC(c3ccc(OC)cc3Br)N3C=CSC3=N2)cc1 (centres undefined),61.4%
17,O=C(C(=O)N1CCOCC1)c1ccc(O[C@H]2O[C@H](CO)[C@@H](O)[C@H](O)[C@@H]2O)cc1,113%

row,Compound,growth
1,COC(=O)c1cc(-c2cccs2)c(C#N)c(N)c1C#N,108%
2,c1ccc(C(NC2CC3CCC2C3)c2ccccc2)cc1 (centres undefined),100%
3,OC1CCC(Oc2cccc3cnc(Nc4ccc5nc[nH]c5c4)nc23)CC1 (centres undefined),-26.1% (active) and 9% (active)
4,Oc1ccc(N=Nc2ccc(Br)cc2)c(O)c1,-21.8% (active)
5,O=c1[nH]c(=S)[nH]n1C(=S)n1[nH]c(=S)[nH]c1=O,99.1%
6,O=C(CN1C(=O)S/C(=C\C(Cl)=C\c2ccccc2)C1=O)NCCc1ccc(O)cc1,3.33% (active)
7,COc1ccc2c(O)c(/C=C3\N=Nc4ncccc43)oc2c1C[C@H]1CCNC[C@H]1F,-45.4% (active)
8,CNC(C)=O,107%
9,C[C@@H](c1ccc2c(c1)[nH]c1ccc(Cl)cc12)c1nc2ccccc2[nH]1,91.3%
10,COc1ccc(/C=C/C(=O)/C=C(/C=C/c2ccc(OC)c(OC)c2)OB(F)F)cc1OC,19.7%
11,O=C(CC12CC3CC(CC(C3)C1)C2)NCCOCCOCCNC(=O)c1cc2c(o1)C(=O)c1ccccc1C2=O,-16% (active)
12,COc1ccc2[nH]cc(C(c3cc(F)cc(F)c3)c3c[nH]c4ccc(OC)cc34)c2c1,131%
13,NC(N)=Nc1ccc(S(=O)(=O)O)cc1,108%
14,C=CCc1c(O)c(C(=O)/C=C/c2ccc(Cl)cc2)c(OC)c2ccoc12,25.4%
15,Cc1cc(OC(=O)c2ccc([N+](=O)[O-])cc2)nc2[nH]c(=O)sc12,99.5%
16,COc1cc(C2c3cc(OC(C)=O)c(OC)cc3CC3C(=O)OCC32)ccc1OC(C)=O (centres undefined),71.7%
17,O=[N+]([O-])c1ccc(Oc2cccnc2)c([N+](=O)[O-])c1,-10.1% (active)
